In all, about 5,500 compounds went through this assay and about 2,000 (36%) were called active. Another 18% or so got no clear call; they are omitted. No stated cut-off is given here; in the data, active means normalized growth mostly below about 0.91 (no sharp cut-off); inconclusive means no clear call, values can overlap the other calls; inactive means mostly above about 0.92. This is one part of the list.
Assay: chemical genetic growth profiling, strain panel (AID 1159580);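 further: tested at 20 µM; growth read once vehicle control cultures reached saturation at 30 °C; 1 = growth at the plate median or of vehicle wells; lower values mean less growth of the strain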
Settings: S. cerevisiae deletion strains, growth OD
[1] = locus YAR019C, strain CDC15, active compounds read low
[2] = locus YBL105C, strain PKC1, active compounds read low
[3] = locus YBR135W, strain CKS1, active compounds read low
[4] = locus YBR136W, strain MEC1, active compounds read low
[5] = locus YBR160W, strain CDC28, active compounds read low
[6] = locus YDL017W, strain CDC7, active compounds read low
[7] = locus YDL028C, strain MPS1, active compounds read low
[8] = locus YDL101C, strain DUN1, active compounds read low
[9] = locus YDL108W, strain KIN28, active compounds read low
[10] = locus YDL132W, strain cdc53, active compounds read low
[11] = locus YDL214C, strain PRR2, active compounds read low
[12] = locus YDR052C, strain DBF4, active compounds read low
[13] = locus YDR054C, strain cdc34, active compounds read low
[14] = locus YDR226W, strain ADK1, active compounds read low
[15] = locus YDR477W, strain SNF1, active compounds read low
[16] = locus YER123W, strain YCK3, active compounds read low
[17] = locus YER133W, strain GLC7, active compounds read low
[18] = locus YFL009W, strain cdc4, active compounds read low
[19] = locus YFL029C, strain CAK1, active compounds read low
[20] = locus YFR003C, strain YPI1, active compounds read low
[21] = locus YFR019W, strain FAB1, active compounds read low
[22] = locus YFR028C, strain CDC14, active compounds read low
[23] = locus YGR040W, strain KSS1, active compounds read low
[24] = locus YGR052W, strain FMP48, active compounds read low
[25] = locus YGR092W, strain DBF2, active compounds read low
[26] = locus YHR030C, strain SLT2, active compounds read low
[27] = locus YHR079C, strain IRE1, active compounds read low
[28] = locus YHR082C, strain KSP1, active compounds read low
[29] = locus YHR205W, strain SCH9, active compounds read low
[30] = locus YIL147C, strain SLN1, active compounds read low
[31] = locus YJL095W, strain BCK1, active compounds read low
[32] = locus YJL157C, strain FAR1, active compounds read low
[33] = locus YJR016C, strain ILV3, active compounds read low
[34] = locus YJR066W, strain TOR1 (second series), active compounds read low
[35] = locus YJR066W, strain TOR1, active compounds read low
[36] = locus YKL048C, strain ELM1, active compounds read low
[37] = locus YKL067W, strain YNK1, active compounds read low
[38] = locus YKL101W, strain HSL1, active compounds read low
[39] = locus YKL193C, strain SDS22, active compounds read low
[40] = locus YKL203C, strain TOR2, active compounds read low
[41] = locus YLR113W, strain HOG1, active compounds read low
[42] = locus YLR133W, strain CKI1, active compounds read low
[43] = locus YLR403W, strain SFP1, active compounds read low
[44] = locus YML070W, strain DAK1, active compounds read low
[45] = locus YMR001C, strain CDC5, active compounds read low
[46] = locus YMR205C, strain PFK2 (second series), active compounds read low
[47] = locus YNL006W, strain LST8, active compounds read low
[48] = locus YNL020C, strain ARK1, active compounds read low
[49] = locus YNL161W, strain CBK1, active compounds read low
[50] = locus YNL183C, strain NPR1, active compounds read low
[51] = locus YNL207W, strain RIO2, active compounds read low
[52] = locus YNL222W, strain SSU72, active compounds read low
[53] = locus YNL307C, strain MCK1 (second series), active compounds read low
[54] = locus YOL136C, strain PFK27, active compounds read low
[55] = locus YOR061W, strain CKA2, active compounds read low
[56] = locus YOR119C, strain RIO1, active compounds read low
[57] = locus YOR231W, strain MKK1, active compounds read low
[58] = locus YOR329C, strain SCD5, active compounds read low
[59] = locus YPL031C, strain PHO85, active compounds read low
[60] = locus YPL153C, strain RAD53, active compounds read low
[61] = locus YPL204W, strain HRR25, active compounds read low
[62] = locus YPL209C, strain IPL1, active compounds read low
[63] = locus YPL256C, strain CLN2, active compounds read low
[64] = locus YPR025C, strain CCL1, active compounds read low
[65] = locus YPR106W, strain ISR1, active compounds read low
[66] = locus YPR111W, strain DBF20, active compounds read low
[67] = strain NNK1, active compounds read low
[68] = strain TSCII, active compounds read low
[69] = locus YMR277W, strain FCP1, active compounds read low
[70] = locus YOL078W, strain AVO1, active compounds read low

Measured: normalized growth

CN1/C(=C/C=C/c2ccc3ccccc3[n+]2C)C=Cc2ccccc21
inactive: [3] 0.901 | [5] 0.919 | [7] 0.928 | [9] 0.912 | [14] 0.961 | [30] 0.905 | [65] 0.929 | [66] 0.902
active: [1] 0.675 | [2] 0.837 | [4] 0.893 | [6] 0.903 | [8] 0.362 | [10] 0.653 | [11] 0.185 | [12] 0.889 | [13] 0.581 | [15] 0.226 | [16] 0.204 | [17] 0.18 | [18] 0.684 | [19] 0.603 | [20] 0.883 | [21] 0.217 | [22] 0.885 | [23] 0.215 | [24] 0.212 | [25] 0.148 | [26] 0.177 | [27] 0.182 | [28] 0.224 | [29] 0.132 | [31] 0.208 | [32] 0.174 | [33] 0.828 | [34] 0.196 | [35] 0.197 | [36] 0.291 | [37] 0.162 | [38] 0.199 | [39] 0.655 | [40] 0.209 | [41] 0.29 | [42] 0.341 | [43] 0.0454 | [44] 0.209 | [45] 0.816 | [46] 0.325 | [47] 0.793 | [48] 0.243 | [49] 0.658 | [50] 0.197 | [51] 0.528 | [52] 0.708 | [53] 0.189 | [54] 0.188 | [55] 0.181 | [56] 0.221 | [57] 0.198 | [58] 0.702 | [59] 0.198 | [60] 0.178 | [61] 0.177 | [62] 0.748 | [63] 0.25 | [64] 0.821 | [67] 0.536 | [68] 0.604

O=C1Nc2ccccc2/C1=C\c1cccc2ccccc12
active: [26] 0.663 | [41] 0.667 | [63] 0.694
inactive: [1] 0.97 | [2] 0.955 | [3] 0.971 | [4] 0.97 | [5] 0.977 | [6] 0.963 | [7] 0.972 | [8] 0.985 | [9] 0.969 | [10] 0.965 | [11] 0.815 | [12] 0.976 | [13] 0.982 | [14] 0.96 | [15] 0.773 | [16] 0.777 | [17] 0.809 | [18] 0.98 | [19] 0.964 | [20] 0.972 | [21] 0.904 | [22] 0.972 | [23] 0.792 | [24] 0.807 | [25] 0.708 | [27] 0.73 | [28] 0.741 | [29] 0.668 | [30] 0.968 | [31] 0.718 | locus YJL128C, strain PBS2, active compounds read low 0.914 | [32] 0.796 | [33] 0.966 | [34] 0.738 | [35] 0.798 | [36] 0.886 | [37] 0.855 | [38] 0.816 | [39] 0.968 | [40] 0.857 | [42] 0.803 | [43] 0.727 | [44] 0.803 | [45] 0.957 | [46] 0.862 | [69] 0.963 | [47] 0.964 | [48] 0.784 | [49] 0.96 | [50] 0.784 | [51] 0.958 | [52] 0.971 | [53] 0.752 | [70] 0.973 | [54] 0.808 | [55] 0.867 | [56] 0.885 | [57] 0.807 | [58] 0.966 | [59] 0.738 | [60] 0.78 | [61] 0.699 | [62] 0.967 | [64] 0.972 | [65] 0.959 | [66] 0.949 | [67] 0.953 | [68] 0.965

O=C1Nc2ccccc2/C1=C\c1c[nH]c2ccccc12
inactive: [3] 0.926 | [7] 0.927 | [9] 0.924 | [33] 0.914 | [66] 0.93
active: [1] 0.472 | [2] 0.627 | [4] 0.88 | [5] 0.843 | [6] 0.717 | [8] 0.491 | [10] 0.628 | [11] 0.289 | [12] 0.91 | [13] 0.432 | [14] 0.84 | [15] 0.135 | [16] 0.249 | [17] 0.202 | [18] 0.526 | [19] 0.472 | [20] 0.894 | [21] 0.168 | [22] 0.753 | [23] 0.164 | [24] 0.126 | [25] 0.109 | [26] 0.101 | [27] 0.1 | [28] 0.136 | [29] 0.0414 | [30] 0.814 | [31] 0.0968 | [32] 0.239 | [34] 0.111 | [35] 0.111 | [36] 0.325 | [37] 0.407 | [38] 0.242 | [39] 0.618 | [40] 0.123 | [41] 0.118 | [42] 0.19 | [43] 0.108 | [44] 0.219 | [45] 0.781 | [46] 0.401 | [69] 0.548 | [47] 0.454 | [48] 0.19 | [49] 0.639 | [50] 0.133 | [51] 0.605 | [52] 0.674 | [53] 0.134 | [70] 0.609 | [54] 0.254 | [55] 0.244 | [56] 0.154 | [57] 0.125 | [58] 0.612 | [59] 0.112 | [60] 0.124 | [61] 0.125 | [62] 0.694 | [63] 0.128 | [64] 0.753 | [65] 0.863 | [67] 0.527 | [68] 0.384

Reference: PubChem BioAssay AID1159580 (chemical genetic matrix, 2015)
